Compound activity: PubChem BioAssay, several laboratories
Most compounds without a hit are left out; they make up all but 2.4% or so of the library.
TLR9-MyD88 inh: inhibitors of TLR9-MyD88 association in cells, primary screen, cell-based, CHO, BLA complementation, fluorescence; Toll-like receptor 9 (Homo sapiens) + Myeloid differentiation primary response protein …; CCF4 FRET ratio; inhibition, % at 4.98 µM; 340,000 compounds, 0.21% hits; AID 504734, 2011;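 active = inhibition above the mean over all tested compounds plus 3 SD, cut at about 21% in these data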;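 note: 0% = DMSO only wells and 100% = clavulanate BLA inhibitor control wells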
ABHD5 PLIN5 PPI: ABHD5-PLIN5 interaction inhibitors, primary screen, cell lysate, split luciferase complementation, luminescence; Perilipin-5 (Homo sapiens) + 1-acylglycerol-3-phosphate O-acyltransferase ABHD5 (Homo …; Split G. princeps luciferase complementation, 4 h; inhibition, % at 4 µM; 360,000 compounds, 0.78% hits;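 active = inhibition above the mean inhibition across every tested compound plus 3 SD, cut at about 22% in these data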;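 note: 0% = DMSO only wells and the 100% control is not disclosed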
CRFR2-BP antag: antagonists of CRF-BP/CRF-R2 complex, primary screen, cell-based, HEK293, calcium dye fluorescence, uHTS; 350,000 compounds, 0.59% hits; AID 588475, 2011; CRF-induced calcium fluorescence; inhibition, % at 11.8 µM;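 active = inhibition of the ligand-induced calcium signal above about 50% at the single tested concentration, limit read from the data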
m5-HT2A agonist: mouse Htr2a agonists via beta-arrestin recruitment, primary screen, cell-based, luminescence; 5-hydroxytryptamine receptor 2A (Mus musculus), P35363; CHO-K1 mHTR2A beta-arrestin complementation; percent of 30 µM serotonin response; activation, % at 7.6 µM; 360,000 compounds, 0.66% hits; AID 624169, 2012;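 active = activation above a run cutoff, the mean activation of all tested compounds plus 3 SD, cut at about 14% in these data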;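 note: 0% = plate median of compound wells and 100% = 30 µM serotonin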
NOD2-RIPK2 inh: NOD2-RIPK2 binding disruptors in cells, primary screen, fluorescence, CHO cells, BLA complementation; 360,000 compounds, 0.38% hits; AID 624267, 2012; CCF4 ratio; inhibition, % at 4.98 µM; in the data active = inhibition above about 21%;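 note: 0% = vehicle only and 100% = reference blocker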
TLR4 MyD88 comp: inhibitors of TLR4-MyD88 association in cells, primary screen, cell-based, HeLa CL3-4, BLA complementation, FRET ratio; HeLa CL3-4 TLR4/MyD88 BLA complementation; 200,000 compounds, 0.18% hits; AID 861, 2007; Toll-like receptor 4 (Homo sapiens) + Myeloid differentiation primary response protein …; inhibition, % at 8.4 µM; in the data active = inhibition above about 25%;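 note: 0% = vehicle and 100% = reference inhibitor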
Target sequence (O00206 whole entry, looked up): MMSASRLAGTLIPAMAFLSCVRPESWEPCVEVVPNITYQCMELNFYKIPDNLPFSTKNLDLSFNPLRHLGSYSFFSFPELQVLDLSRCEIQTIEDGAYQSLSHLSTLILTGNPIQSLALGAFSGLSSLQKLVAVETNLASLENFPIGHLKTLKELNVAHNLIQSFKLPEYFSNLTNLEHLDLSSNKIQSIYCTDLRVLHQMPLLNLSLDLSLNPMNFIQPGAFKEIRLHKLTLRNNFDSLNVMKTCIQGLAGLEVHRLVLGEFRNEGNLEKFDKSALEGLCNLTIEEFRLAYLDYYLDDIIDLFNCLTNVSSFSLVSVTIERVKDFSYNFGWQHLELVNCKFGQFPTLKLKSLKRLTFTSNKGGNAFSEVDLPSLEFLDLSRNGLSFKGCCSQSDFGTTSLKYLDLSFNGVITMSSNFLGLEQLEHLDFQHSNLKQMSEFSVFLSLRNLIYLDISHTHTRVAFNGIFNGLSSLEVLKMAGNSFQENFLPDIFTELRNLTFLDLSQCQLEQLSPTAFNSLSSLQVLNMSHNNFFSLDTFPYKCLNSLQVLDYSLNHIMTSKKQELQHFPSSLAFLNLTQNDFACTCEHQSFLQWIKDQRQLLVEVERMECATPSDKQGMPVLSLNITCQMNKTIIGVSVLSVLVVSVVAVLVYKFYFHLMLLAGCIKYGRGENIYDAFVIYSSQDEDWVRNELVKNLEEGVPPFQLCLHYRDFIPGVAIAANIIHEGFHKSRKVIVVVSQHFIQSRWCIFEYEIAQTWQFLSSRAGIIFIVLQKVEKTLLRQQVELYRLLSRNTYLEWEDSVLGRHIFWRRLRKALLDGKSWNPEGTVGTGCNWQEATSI
Target sequence (Q99836 whole entry, looked up): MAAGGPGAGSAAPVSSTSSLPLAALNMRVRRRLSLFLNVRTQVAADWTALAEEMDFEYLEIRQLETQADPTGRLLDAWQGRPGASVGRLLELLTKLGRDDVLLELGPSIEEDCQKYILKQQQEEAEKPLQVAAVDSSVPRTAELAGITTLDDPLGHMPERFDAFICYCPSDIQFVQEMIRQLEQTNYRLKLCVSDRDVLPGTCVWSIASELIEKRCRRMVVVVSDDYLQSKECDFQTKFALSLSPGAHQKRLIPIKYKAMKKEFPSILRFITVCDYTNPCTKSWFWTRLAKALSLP
OPRM1 ag: OPRM1 agonists via beta-arrestin recruitment, confirmation, counter-screen for mouse HTR2A agonist project, cell-based, luminescence, single concentration | shares compounds with m5-HT2A agonist | U2OS OPRM1 beta-arrestin PathHunter; DMSO 0%, DAMGO 9.3 µM 100% | activation, % at 9.3 µM | 2,300 compounds, 5.3% hits;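 active = mean activation above the mean of DMSO-only wells plus 3 SD, cut at about 0.5% in these data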
m5-HT2A ag conf: mouse HTR2A agonists, beta-arrestin recruitment, confirmation, cell-based, luminescence, CHO-K1 PathHunter, triplicate | shares compounds with m5-HT2A agonist | DMSO 0%, 30 µM serotonin 100% | activation, % at 7.6 µM | 2,300 compounds, 19% hits | AID 624381, 2012;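 active = mean activation across triplicates above the hit threshold derived in the original primary screen, cut at about 15% in these data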
An asterisk follows results filed as active; . = no result given.

SMILES	TLR9-MyD88 inh	ABHD5 PLIN5 PPI	CRFR2-BP antag	m5-HT2A agonist	NOD2-RIPK2 inh	TLR4 MyD88 comp	OPRM1 ag	m5-HT2A ag conf
O=C(COC(=O)c1ccco1)Nc1ccc(N2CCOCC2)cc1	2	2	-7	17*	-2	.	0	-3
Cc1ccccc1-c1ccc(/C=C2/SC(N3CCOCC3)=NC2=O)o1	-5	0	-13	21*	6	.	-1	89*
COc1ccc(C2Nc3ccccc3C(=O)N2Cc2ccco2)cc1COc1ccc(NC(C)=O)cc1 (stereo not given)	-4	9	9	-2	-4	-13	.	.
CCc1ccccc1NC(=O)CC1CS(=O)(=O)CC1CC(=O)Nc1ccccc1CC (stereo not given)	-12	-7	-7	4	1	-3	.	.
COc1ccc(-c2nc(CS(=O)CC(=O)NCCCN3CCOCC3)c(C)o2)cc1OC (stereo not given)	8	-3	-11	17*	-2	.	0	0
COc1ccc(CC(=O)Nc2c3c(nn2C(C)(C)C)CS(=O)(=O)C3)cc1	-6	2	1	2	1	.	.	.
Cc1cnc2ccc(F)cc2c1	.	-3	.	-4	-12	.	.	.
COc1cccc(C(=O)Nc2nc(-c3ccncc3)cs2)c1	-9	-5	7	6	4	-9	.	.
Cc1ccc(F)cc1C(=O)N1CCCCC1c1cc(C(=O)Nc2ccc(F)c(Cl)c2)no1 (stereo not given)	.	-15	.	-4	-2	.	.	.
CCCNC(=O)C1(C)CCCN(CC(=O)c2ccc3c(c2)OCCO3)C1 (stereo not given)	.	-3	.	10	4	.	.	.
O=C(NCC1CCCO1)NC1CCCCC1 (stereo not given)	-5	-5	-7	17*	-4	4	-1	-4
Cc1ccc2c(CN3CCN(c4ccc(Cl)c(Cl)c4)CC3)cc(=O)oc2c1	.	3	.	18*	-13	.	0	-4
COc1ccc2nc(SCC(=O)Nc3ccccc3)[nH]c2c1	-6	-1	-8	19*	-7	6	0	-1
Cc1ccccc1NC(=S)NCc1ccc2c(c1)cc(C)n2C	1	-4	-4	20*	-2	5	-1	1
COc1ccc(N(C)C(=O)c2cc3c(s2)-c2ccc(Cl)cc2S(=O)(=O)C3)c(OC)c1	14	0	3	14*	-2	.	0	-5
CCC(c1nnnn1-c1ccc2c(c1)OCCO2)N1CCN(c2ccccn2)CC1 (stereo not given)	.	3	.	-1	-3	.	.	.
CCOC(=O)CN1C(=O)N[C@@H](CCc2ccccc2)C(C(=O)OC)=C1C	-5	0	-2	-1	-3	.	.	.
COc1ccc(CCC(=O)OCC(=O)c2c(N)n(CC(C)C)c(=O)n(C)c2=O)cc1	-5	5	11	17*	-3	.	0	-1
COc1ccc(-c2n(CC(=O)OC3CC(C)CCC3C(C)C)c3ccccc3[n+]2C)cc1 (stereo not given)	-6	18	-32	-2	-2	20	.	.
COc1cccc(C(=O)Nc2nc(-c3ccc4c(c3)OCO4)cs2)c1	0	1	-26	16*	2	-2	-1	-6
Cc1cccc(N2C(=O)C3C4C=CC(C4)C3C2=O)c1 (stereo not given)	6	-3	3	22*	5	2	0	0
Cc1onc(-c2ccccc2)c1C(=O)n1nnc2ccccc21	4	0	-15	3	-1	-9	.	.
CC(C)(C)n1nnnc1C(C1CC1)N1CCN(C/C=C/c2ccccc2)CC1 (stereo not given)	.	5	.	20*	0	.	0	35*
Cc1ccc2[nH]c(-c3ccccc3)c(CN3CCCC3)c(=O)c2c1	-7	-6	29	20*	14	-2	0	11
CC(C)(C)C(=O)NCc1ccc(C(=O)CN2C(=O)NC3(CCCC3)C2=O)s1	4	1	3	2	-1	.	.	.
SMILES	TLR9-MyD88 inh	ABHD5 PLIN5 PPI	CRFR2-BP antag	m5-HT2A agonist	NOD2-RIPK2 inh	TLR4 MyD88 comp	OPRM1 ag	m5-HT2A ag conf
CC1CCc2c(sc(Nc3nc4c(F)cccc4s3)c2C(N)=O)C1 (stereo not given)	5	3	-45	19*	-13	-9	0	12
O=C(Nc1ccc(F)cc1F)Nc1ccccc1C(=O)NCCN1CCNC1=O	.	-4	4	40*	-2	.	0	-1
Cc1ccc(S(=O)(=O)N2CCC(=O)N([C@H](COCc3ccc(Cl)cc3)C(C)C)CC2)cc1	.	-3	.	-7	1	.	.	.
O=C(O)C(O)C(O)C(O)C(O)C(=O)O (stereo not given) (tested in a mixture with another compound)	12	5	-9	20*	-9	.	-1	4
COc1ccc(/C=N/NC(=O)c2cccc([N+](=O)[O-])c2)cc1OC(=O)c1ccc(C)cc1	6	2	7	20*	5	-1	0	-8
O=C1O[C@@H](c2ccccc2)C[C@@H](O)C(=O)CCCCc2ccccc21	.	-2	.	-9	-6	.	.	.
CC1(C(=O)Nc2cccc(NS(C)(=O)=O)c2)CCN1Cc1ccccc1OC(F)F (stereo not given)	.	5	.	-6	-4	.	.	.
Cc1ccc[n+](/C(=C\C(=C=[N-])C#N)C(=O)c2ccc(Cl)cc2)c1	4	2	-1	17*	-9	13	-1	-2
Cc1ccc2[nH]c(=O)c(CN(CCO)C(=O)N(C)C)cc2c1	-1	4	1	22*	0	0	-1	-5
CC1=CC(C)(C)Nc2ccc(C)cc21	1	-2	-3	2	6	2	.	.
CN1CCN(CCCNC(=O)C2CC(=O)N(C3CCCCC3)C2)CC1 (stereo not given)	9	0	2	-2	-18	8	.	.
COc1ccc(NC(=O)C2Cc3c(-c4cccc(F)c4)ccnc3O2)cn1 (stereo not given)	.	-7	.	1	4	.	.	.
